Records with an inconclusive call do not appear. Where a call stands in place of a potency, no number is given. Unmarked numbers belong to inactive results. Calls of active or inactive are those of the source. The call rests on the fitted dose curve.

Chain of Beta-2 adrenergic receptor (Homo sapiens) (P07550 whole entry, looked up): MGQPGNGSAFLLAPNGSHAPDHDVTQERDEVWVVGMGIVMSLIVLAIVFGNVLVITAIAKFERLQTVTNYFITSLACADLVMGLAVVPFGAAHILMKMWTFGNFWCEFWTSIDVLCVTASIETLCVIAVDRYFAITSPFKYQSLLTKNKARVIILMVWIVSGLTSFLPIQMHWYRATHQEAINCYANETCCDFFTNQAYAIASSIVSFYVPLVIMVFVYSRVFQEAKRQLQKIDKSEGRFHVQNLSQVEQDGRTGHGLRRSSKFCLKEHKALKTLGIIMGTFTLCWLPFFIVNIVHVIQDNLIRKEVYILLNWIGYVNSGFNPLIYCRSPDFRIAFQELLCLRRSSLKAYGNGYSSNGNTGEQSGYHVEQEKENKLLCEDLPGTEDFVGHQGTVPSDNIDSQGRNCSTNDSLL

This assay concerns the target Beta-2 adrenergic receptor (Homo sapiens) (UniProt P07550). The assay is described as follows: Adrenergic beta2 receptor (ADRB2) small molecule antagonists, cell-based qHTS assay (AID 1963592). Further: nearly all actives have a fitted effect of over 50% in size. The conditions noted are these: CHO-ADRB2 cells, isoproterenol-stimulated cAMP HTRF ratio, 0.5 h; series mostly up to 92.4 µM. The text has this:
U.S. Tox21 Program National Center for Advancing Translational Sciences [NCATS] Division of Preclinical Innovation [DPI] U.S. Environmental Protection Agency [EPA] National Institutes of Environmental Health Sciences [NIEHS] National Toxicology Program [NTP] U.S. Food and Drug Administration [FDA] Tox21 Assay Overview: Beta adrenergic receptors (Beta-ARs) belong to the G-protein coupled receptor (GPCR) superfamily, includes three subtypes - beta1, beta2, and beta3. Beta1-AR is the predominant receptor subtype expressed in the heart, and beta2-AR is expressed in the kidney, lung, blood vessel and in the heart, and beta3 is found in the adipocytes. Beta1 and 2 ARs couple to Gs protein and elevate cyclic adenosine mono phosphate (cAMP), which activates protein kinase A and leads to the downstream signaling responsible for the physiological actions. Beta-AR agonists or antagonists are the most prescribed therapeutic agents for heart failure and asthma, and these were one of the first target receptors for the rational drug design. Tox21 10K compound library was screened using the cAMP-Gs dynamic assay (Cisbio Bioassays, Shelton, CT) to identify agonists/antagonists of the Gs-coupled human adrenergic, beta2 receptor (ADRB2) in the CHO-ADRB2 cell line (Codex BioSolutions, Inc. Gaithersburg, MD), which stably over-expresses ADRB2. The principle of cAMP-Gs dynamic assay is based on HTRF technology, which facilitates the fluorescence resonance energy transfer (FRET) between donor Europium cryptate and acceptor d2-labeled cAMP. The cAMP generated within cells competes with the red acceptor, d2-labled cAMP, for binding to the monoclonal anti-cAMP-cryptate (Europium donor). An increase in intracellular cAMP leads to the disruption of FRET signal, and the signal is inversely proportional to the cAMP concentration. Propranolol HCl (Sigma-Aldrich, St. Louis, MO) was used as a positive control in the screening.
Tox21 Assay Protocol Summary: CHO-ADRB2 cells were dispensed at 1,000/well in 4uL assay medium into white/solid 1536-well plates (Greiner Bio-One North America Inc., Monroe, NC) using a Multidrop Combi dispenser (ThermoFisher Scientific, Waltham, MA). The assay plates were incubated at 37C and 5% CO2 for an overnight (18-20hr). Then positive control and test compounds dissolved in DMSO were transferred to the assay plates at 23nL using a Pintool station (Wako, San Diego, CA). Following the compound and positive control transfer, 1uL agonist-stimulation mix containing 1nM Isoproterenol HCl, 100uM IBMX and 25uM Ro-20-1724 was added to each well of the assay plates using BioRAPTR Flying Reagent Dispenser (FRD, Beckman Coulter, Brea, CA). The assay plates were incubated at room temperature for 0.5hr. Then 2.5ul each d2-labled cAMP and anti-cAMP-cryptate solutions were added separately to each well of the assay plates using an FRD and the assay plates were incubated at room temperature for 1hr. The fluorescence signal was measured at two different wavelengths (665nm and 615nm) using an Envision plate reader (Perkin Elmer, Shelton, CT). Data were expressed as the ratio of 665 nm/615 nm.
On the technique in general: qHTS replaces the single test concentration by a dilution series.
Take `NC(=O)c1ccccc1[N+](=O)[O-]`: the Potency entry is “inactive”.
Still for that read-out and setting: the same measure for `C=C(C)C(=O)OCC[N+](C)(C)C`: “inactive”; for `CCOC(=O)C(=O)OCC`: “inactive”; for `CCNc1nc(NC(C)(C)C)nc(OC)n1`: “inactive”.
For the molecule `CN=C(NC#N)Nc1ccc(C2=NNC(=O)CC2C)cc1` (stereo not given), the Potency entry is “inactive”.
Take `NC(Cc1ccc(Cl)cc1)C(=O)O` (stereo not given): the activity change, negative = inhibition is -0.117% [at 0.349 µM].
Take `COc1c(C)c2c(c(O)c1C/C=C(\C)CCC(=O)OCCN1CCOCC1)C(=O)OC2`: the Potency result is “inactive”.
Turning to `CCN(CC)c1cccc(C)c1`, the Potency entry is “inactive”.
As to `CCOC(=O)CC#N`, the Potency result is “inactive”.
Still for that read-out and setting: the same measure for `CC(=O)c1cnccn1`: “inactive”; for `Cc1cc(SC2=C(O)C[C@@](CCc3ccc(N)cc3)(C(C)C)OC2=O)c(C(C)(C)C)cc1CO`: “inactive”.
The same measure, in the same setting: the same measure for `CCOC(=O)N1CCC(n2c(=O)[nH]c3cc(Cl)ccc32)CC1`: “inactive”; for `c1cnc2c(n1)CCCC2`: “inactive”.
As to `O=C(N[C@@H](Cc1ccccc1)[C@@H](O)C(=O)N1C[C@@H](O)[C@@H](O)C1)c1cc2cc(Cl)ccc2[nH]1`, the Potency result was “inactive”.
Same read-out and setting: in the case of `O=C(OCCCCCCOC(=O)c1ccccc1)c1ccccc1` it was “inactive”; in that of `Cc1cccc(CN2CCN(C(c3ccccc3)c3ccc(Cl)cc3)CC2)c1` (stereo not given), “inactive”; in that of `Cc1ccccc1C(=O)Nc1ccc(C(=O)N2CCCC(N(C)C)c3ccccc32)cc1` (stereo not given), “inactive”.
The same measure, in the same setting: in the case of `CCCCN(CCCC)C(C(N)=O)c1ccc(OC)cc1` (stereo not given) it was “inactive”; in that of `CCCCCN(CCCCC)C(=O)C(CCC(=O)O)NC(=O)c1ccc(Cl)c(Cl)c1` (stereo not given), “inactive”.
Regarding `OCCN(CCO)CCN(CCO)CCO`, the Potency result was “inactive”.
On to `CCC(=O)C(=O)CC`, for which the Potency result is “inactive”.
For the molecule `CCCCC(=O)O[C@]1(C(=O)CO)[C@H](C)C[C@H]2[C@@H]3CCC4=CC(=O)C=C[C@]4(C)[C@@]3(F)[C@@H](O)C[C@@]21C`, the Potency entry was “inactive”.
Same read-out and setting: the same measure for `O=C(/C=C/c1ccccc1)OC/C=C/c1ccccc1`: “inactive”.
On the same count and under the same terms, the same measure for `C=CCn1c(=O)n([C@@H]2O[C@H](CO)[C@@H](O)[C@H]2O)c2nc(N)[nH]c(=O)c21`: “inactive”; for `CCOC(=O)c1ccccc1`: “inactive”; for `CCCCCCCC[N+](CCCCCCCC)(CCCCCCCC)CCCCCCCC`: “inactive”.
In the case of `CC1=C(C)C(=O)C(CCCCC#CCCCC#CCO)=C(C)C1=O`, the Potency entry was “inactive”.
Take `OCCC(F)(F)C(F)(F)C(F)(F)C(F)(F)C(F)(F)C(F)(F)C(F)(F)C(F)(F)F`: the Potency entry was “inactive”.
The same measure, in the same setting: the same measure for `CCN(CC)C(C)=O`: “inactive”; for `CCOC(=O)COc1ccc(C)cc1`: “inactive”; for `C=CC(=O)OCC1CCCO1` (stereo not given): “inactive”.
For `COc1cc(OC)cc(OC)c1`, the Potency entry was “inactive”.
On the same count and under the same terms, in the case of `COCCOC(=O)C1=C(C)NC(C)=C(C(=O)OC/C=C/c2ccccc2)C1c1cccc([N+](=O)[O-])c1` (stereo not given) it was “inactive”.
As for `O=C(OCC(O)CO)c1ccccc1Nc1ccnc2c(C(F)(F)F)cccc12` (stereo not given), the Potency entry is “inactive”.
Same read-out and setting: in the case of `CC1(N)CCC(C(C)(C)N)CC1` (stereo not given) it was “inactive”.
On the same count and under the same terms, the same measure for `c1ccc(CN(CC2=NCCN2)c2ccccc2)cc1`: “inactive”; for `CC1(c2ccccc2)OC(C(=O)O)=CC1=O` (stereo not given): “inactive”.
Regarding `O=Cc1cccc(Br)c1`, the Potency result was “inactive”.
On to `Clc1nnc(Cl)c2ccccc12`, for which the Potency entry was “inactive”.
Still for that read-out and setting: the same measure for `Nc1ccc(Cl)c([N+](=O)[O-])c1`: “inactive”.

Source of the values: PubChem BioAssay (Tox21).
